A short description of experiment [1]: qHTS assay to identify small molecule antagonists of the progesterone receptor (PR) signaling pathway - cell viability counter screen (AID 1346798). Further: series mostly up to about 92 µM; nearly all actives have a fitted effect of over 50% in size. In a few lines: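 Cytotoxicity read as CellTiter-Glo luminescence (30 min, room temperature) in the same wells as the beta-lactamase readout. HEK293T PR-UAS-bla cells in charcoal-stripped 2% FBS received compound and R5020, then 16 h at 37C, 5% CO2.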

Experiment [2] is described as follows: qHTS assay to identify small molecule agonists of the progesterone receptor (PR) signaling pathway - cell viability counter screen (AID 1346799; calls by dose curve; further: nearly all actives have a fitted effect of over 45% in size). The method, boiled down:
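Cytotoxicity measured by CellTiter-Glo luminescence (30 min, RT) in the same wells as the PR beta-lactamase agonist read. Those HEK293T cells had 16 h compound treatment at 37 C in 2% charcoal-stripped FBS medium.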
On the technique in general: qHTS replaces the single test concentration by a dilution series.

A short description of experiment [3]: qHTS assay to identify small molecule antagonists of the TGF-beta/Smad signaling pathway - cell viability counter screen (AID 1346824). Further: nearly all actives have a fitted effect of over 50% in size. The method, boiled down: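 Cytotoxicity counter-screen run in the same wells as the beta-lactamase Smad reporter read: CellTiter-Glo luminescence after 30 min at room temperature. HEK 293T SBE-bla cells had 5 hr compound exposure at 37 C with TGF-beta1 (0.25 ng/mL stock).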

A short description of experiment [4]: qHTS assay to identify small molecule agonists of the TGF-beta/Smad signaling pathway - cell viability counter screen (AID 1346829). Further: top concentration of the series differs between compounds; nearly all actives have a fitted effect of over 45% in size. In a few lines:
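CellTiter-Glo luminescence readout; SBE-bla HEK 293T cells, overnight plating, compound 5 hr at 37 C/5% CO2, then bla substrate 2 hr RT, then CellTiter-Glo 30 min RT.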

Experiment [5] can be described thus: qHTS assay to identify small molecule agonists of the TGF-beta/Smad signaling pathway (AID 1346859; active means well fitted activation curve with a large enough effect in the signal ratio in the repeat runs, not every such curve was filed as active; the % refers to the signal ratio; further: series mostly up to about 77 µM). In a few lines: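 Fluorescence (ex 405 nm; em 460 and 530 nm) was read 2 h after LiveBLAzer FRET substrate at RT. The preceding compound treatment of overnight-plated SBE-bla HEK293T cells lasted 5 h at 37 C.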
The nature of experiment [6]: Human pregnane X receptor (PXR) small molecule agonists, qHTS cell viability counter screen (AID 1346977). Further: nearly all actives have a fitted effect of over 50% in size. The method, boiled down:
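Same-well viability read: CellTiter-Fluor added after 23 hr compound exposure, fluorescence measured 1 hr later. Cells were PXR-Luc HepG2 seeded at 2,000/well in 5% charcoal-stripped FBS medium, rested 5 hr before dosing at 37 C.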

A short description of experiment [7]: Caspase-3/7 induction in HepG2 cells by small molecules, qHTS assay (AID 1346978). Further: nearly all actives have a fitted effect of over 15% in size. In a few lines:
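Caspase-3/7 induction was measured by Caspase-Glo 3/7 luminescence (30 min, room temperature) after a 17 hr compound exposure of wild-type HepG2 cells seeded at 2,000 per well and pre-incubated 5 hr.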

Experiment [8] is described as follows: Caspase-3/7 induction in CHO-K1 cells by small molecules, qHTS cell viability counter screen (AID 1346979). Further: nearly all actives have a fitted effect of over 35% in size. The method, boiled down:
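Cytotoxicity counter screen: CellTiter-Fluor added to compound-treated wild-type CHO-K1 cells at 16 h (37C, 5% CO2), fluorescence measured 1 h later; same wells as caspase-3/7 measurement.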

The nature of experiment [9]: Caspase-3/7 induction in HepG2 cells by small molecules, qHTS cell viability counter screen (AID 1346981). Further: series mostly up to about 92 µM; nearly all actives have a fitted effect of over 30% in size. In a few lines:
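In this quantitative HTS counter screen, compounds delivered in DMSO were left on unmodified HepG2 cells for 16 hr at 37 C. Viability was then determined fluorometrically with CellTiter-Fluor, in parallel with caspase-3/7 induction in the same wells.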

The target of experiment [10] is Thyrotropin-releasing hormone receptor (Homo sapiens) (UniProt P34981). The experiment can be described thus: qHTS assay to identify small molecule antagonists of the thyrotropin-releasing hormone receptor (TRHR) signaling pathway (AID 1346877; active means well fitted inhibition curve with a large enough effect in the repeat runs, not every such curve was filed as active; further: series mostly up to about 51 µM). The method, boiled down:
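Kinetic fluorescence (3 min, 1 s resolution) following stimulation with TRH at 1 nM final; HEK293 cells bearing human TRHR; 5 min compound preincubation at RT; concentration-response over 15 points, triplicates.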

A short description of experiment [11]: Caspase-3/7 induction in CHO-K1 cells by small molecules, qHTS assay (AID 1346980). Further: nearly all actives have a fitted effect of over 15% in size. The method, boiled down: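 Luminescent Caspase-Glo 3/7 read (30min, room temperature) quantified apoptosis induction. Cells were wild-type CHO-K1, treated with compound for 17hr at 37 C and 5% CO2.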
Experiment [12] concerns the target Nuclear receptor subfamily 1 group I member 2 (Homo sapiens) (UniProt O75469). The experiment can be described thus: Human pregnane X receptor (PXR) small molecule agonists, qHTS assay (AID 1346982). Further: nearly all actives have a fitted effect of over 35% in size. Further: potency means the concentration at half of the fitted maximal effect. The method, boiled down: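 Reporter HepG2 cells expressing PXR-Luc are cultured in charcoal-stripped FBS (5%), treated with compounds for 24 hr at 37 C, and assayed by ONE-Glo luminescence after 30 min at room temperature.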

The target in experiment [13] is Cytochrome P450 2D6 (Homo sapiens) (UniProt P10635). Description: Cytochrome P450 Family 2 Subfamily D Member 6 (CYP2D6) small molecule antagonists: luciferase reporter qHTS assay (AID 1671196). Further: series mostly up to about 120 µM; nearly all actives have a fitted effect of over 50% in size. The method, boiled down: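 Test chemicals meet CYP2D6 plus proluciferin substrate (10 min, RT); NADPH regenerating solution then drives turnover for 1 h. Detection reagent halts the reaction; luminescence measured after 20 min.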

Experiment [14] concerns the target Cytochrome P450 2C19 (Homo sapiens) (UniProt P33261). The experiment can be described thus: Cytochrome P450 Family 2 Subfamily C Member 19 (CYP2C19) small molecule antagonists: luciferase reporter qHTS assay (AID 1671197). Further: nearly all actives have a fitted effect of over 65% in size. Further: potency means the concentration at half of the fitted maximal effect. On activity change, negative = inhibition: series mostly up to about 120 µM. The method, boiled down: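 Enzyme-substrate mix with proluciferin substrate (P450-Glo CYP2C19 system) preincubated with compounds 10 min at room temperature; NADPH regeneration solution added, 37C for 1 h; detection reagent stops reaction, luminescence read after 20 min. Ketoconazole positive control.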
(In a reporter assay the amount or activity of a reporter protein is the signal.)

Experiment [15] concerns the target Thyrotropin-releasing hormone receptor (Homo sapiens) (UniProt P34981). The experiment can be described thus: qHTS assay to identify small molecule agonists of the thyrotropin-releasing hormone receptor (TRHR) signaling pathway (AID 1346891; calls by dose curve; further: series mostly up to about 58 µM). In a few lines:
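Agonist-mode intracellular calcium readout: kinetic fluorescence over 3 min at 1 s intervals after compound addition to TRHR-HEK293 cells (18 h seeded, 2 h dye-loaded at 37 C). Fifteen concentrations, triplicates.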

The target of experiment [16] is Progesterone receptor (Homo sapiens) (UniProt P06401). Description: qHTS assay to identify small molecule antagonists of the progesterone receptor (PR) signaling pathway (AID 1346795; active means well fitted inhibition curve with a large enough effect in the signal ratio in the repeat runs, not every such curve was filed as active; the % refers to the signal ratio). In a few lines:
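Antagonist mode with agonist R5020 at 1 nM final and 16 hr incubation at 37C. Reporter was beta-lactamase driven by UAS in HEK293T (PR-UAS-bla), 2% charcoal-stripped serum; signal from LiveBLAzer FRET substrate, 2 hr at room temperature.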

A number with no mark means an inactive call. Records with an inconclusive call do not appear. The source made the active and inactive calls. Unless noted, the call rests on the fitted dose curve; in most records, active means well fitted curve in the direction sought with a large enough effect in the repeat runs; inconclusive means weak or mixed curves; inactive means no such curve, though single readings can be large; an effect the other way counts as inactive or inconclusive.
On the % scale 0 is the no-effect control and ±100 the full control effect.

Cytochrome P450 2C19 (Homo sapiens), sequence (P33261 whole entry, looked up): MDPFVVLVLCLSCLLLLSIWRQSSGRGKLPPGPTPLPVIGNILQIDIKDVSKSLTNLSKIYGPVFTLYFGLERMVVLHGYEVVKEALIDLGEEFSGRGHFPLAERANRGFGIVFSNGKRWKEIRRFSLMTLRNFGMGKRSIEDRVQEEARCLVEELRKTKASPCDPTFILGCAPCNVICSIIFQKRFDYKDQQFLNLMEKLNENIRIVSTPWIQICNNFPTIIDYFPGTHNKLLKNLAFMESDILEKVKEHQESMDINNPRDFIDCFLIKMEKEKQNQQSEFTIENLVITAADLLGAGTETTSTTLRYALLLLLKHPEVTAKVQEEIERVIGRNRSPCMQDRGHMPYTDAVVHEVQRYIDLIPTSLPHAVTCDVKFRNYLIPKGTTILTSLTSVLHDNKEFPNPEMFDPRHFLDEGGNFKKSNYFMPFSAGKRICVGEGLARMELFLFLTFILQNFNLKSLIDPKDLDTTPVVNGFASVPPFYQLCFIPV
Progesterone receptor (Homo sapiens), sequence (P06401 whole entry, looked up): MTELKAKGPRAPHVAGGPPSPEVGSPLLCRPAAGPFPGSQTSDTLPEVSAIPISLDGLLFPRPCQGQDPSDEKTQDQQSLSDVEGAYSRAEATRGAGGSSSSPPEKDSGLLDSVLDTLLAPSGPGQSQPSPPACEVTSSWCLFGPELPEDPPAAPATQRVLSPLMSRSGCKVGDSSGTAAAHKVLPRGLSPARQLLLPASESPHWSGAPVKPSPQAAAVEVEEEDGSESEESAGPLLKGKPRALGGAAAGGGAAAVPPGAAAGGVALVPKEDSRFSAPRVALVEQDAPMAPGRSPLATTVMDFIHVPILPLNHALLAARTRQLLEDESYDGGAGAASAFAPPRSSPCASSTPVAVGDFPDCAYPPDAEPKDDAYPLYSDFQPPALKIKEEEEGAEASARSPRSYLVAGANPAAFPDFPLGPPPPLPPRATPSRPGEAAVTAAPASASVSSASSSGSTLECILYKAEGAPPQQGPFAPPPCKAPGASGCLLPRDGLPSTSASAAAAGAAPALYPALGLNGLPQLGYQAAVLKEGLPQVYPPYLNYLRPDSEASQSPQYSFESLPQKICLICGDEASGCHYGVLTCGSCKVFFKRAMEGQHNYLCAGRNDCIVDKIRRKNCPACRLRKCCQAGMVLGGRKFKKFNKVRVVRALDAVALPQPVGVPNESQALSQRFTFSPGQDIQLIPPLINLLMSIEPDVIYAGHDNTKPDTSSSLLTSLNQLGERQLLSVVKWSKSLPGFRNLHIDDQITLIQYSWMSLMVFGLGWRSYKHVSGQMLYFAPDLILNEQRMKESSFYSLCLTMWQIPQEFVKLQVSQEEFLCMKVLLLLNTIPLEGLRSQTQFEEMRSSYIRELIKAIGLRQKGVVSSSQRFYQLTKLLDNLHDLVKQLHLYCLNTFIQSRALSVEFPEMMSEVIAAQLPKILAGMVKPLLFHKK
Nuclear receptor subfamily 1 group I member 2 (Homo sapiens), sequence (O75469 whole entry, looked up): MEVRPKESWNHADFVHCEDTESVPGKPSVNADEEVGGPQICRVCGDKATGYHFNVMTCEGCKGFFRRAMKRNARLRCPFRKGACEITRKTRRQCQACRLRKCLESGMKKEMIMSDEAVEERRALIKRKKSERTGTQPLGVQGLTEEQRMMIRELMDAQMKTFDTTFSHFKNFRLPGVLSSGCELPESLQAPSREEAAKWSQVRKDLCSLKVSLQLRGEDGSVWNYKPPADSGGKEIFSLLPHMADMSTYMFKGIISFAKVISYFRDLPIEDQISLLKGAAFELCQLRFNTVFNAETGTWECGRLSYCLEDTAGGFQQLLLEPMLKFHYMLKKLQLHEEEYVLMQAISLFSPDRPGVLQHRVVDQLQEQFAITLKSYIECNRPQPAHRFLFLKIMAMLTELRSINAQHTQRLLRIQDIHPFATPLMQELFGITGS
Thyrotropin-releasing hormone receptor (Homo sapiens), sequence (P34981 whole entry, looked up): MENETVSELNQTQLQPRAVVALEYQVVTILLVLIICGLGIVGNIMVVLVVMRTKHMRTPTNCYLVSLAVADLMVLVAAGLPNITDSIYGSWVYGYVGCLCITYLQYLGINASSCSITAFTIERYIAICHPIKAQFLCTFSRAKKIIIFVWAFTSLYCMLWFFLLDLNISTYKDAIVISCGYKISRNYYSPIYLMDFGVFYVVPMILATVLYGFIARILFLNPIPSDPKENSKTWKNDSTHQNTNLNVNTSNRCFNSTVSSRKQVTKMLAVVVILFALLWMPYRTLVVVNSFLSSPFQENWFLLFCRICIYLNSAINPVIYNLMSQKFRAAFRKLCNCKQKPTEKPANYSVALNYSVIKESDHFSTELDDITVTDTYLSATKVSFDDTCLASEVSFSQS
Cytochrome P450 2D6 (Homo sapiens), sequence (P10635 whole entry, looked up): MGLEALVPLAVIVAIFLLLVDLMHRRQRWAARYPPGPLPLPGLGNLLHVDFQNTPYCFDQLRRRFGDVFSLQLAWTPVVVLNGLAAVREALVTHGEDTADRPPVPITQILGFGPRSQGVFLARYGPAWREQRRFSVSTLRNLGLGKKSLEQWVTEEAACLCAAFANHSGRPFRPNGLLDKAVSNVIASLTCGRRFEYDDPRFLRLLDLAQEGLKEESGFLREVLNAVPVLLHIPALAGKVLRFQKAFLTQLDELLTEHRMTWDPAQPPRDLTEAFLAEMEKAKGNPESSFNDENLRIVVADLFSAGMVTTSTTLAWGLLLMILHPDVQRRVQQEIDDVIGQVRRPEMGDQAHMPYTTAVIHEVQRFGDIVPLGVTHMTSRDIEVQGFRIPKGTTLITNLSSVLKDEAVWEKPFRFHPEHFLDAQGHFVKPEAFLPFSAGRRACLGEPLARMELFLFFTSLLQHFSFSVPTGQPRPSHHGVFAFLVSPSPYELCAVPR

Consider `NO`, for which the Potency result in [1], in experiment [2], in experiment [6], in [8] and in experiment [9] was “inactive” throughout. The outcome in [3], in experiment [4], in experiment [5] and in [7] was inactive.
`C=C(C)C(=O)OCCOCCOCCOCCOC(=O)C(=C)C`: the Potency result in experiment [1], in experiment [2], in experiment [6], in [8], in experiment [9] and in [12] was “inactive” each time. In addition, the Potency result in experiment [13] is “inactive”. The outcome in experiment [3], in [4], in experiment [5], in experiment [10] and in [11] was inactive. Also, in [14], the Potency was 71 µM (active).
Turning to `CC(C)(C)OC(=O)c1cccc(N)c1`, the Potency entry in [1], in experiment [2], in [15], in experiment [6], in experiment [8] and in [9] was “inactive” in each case. The compound was called inactive in experiment [3], in experiment [4], in [5], in experiment [10], in experiment [7] and in [11]. Also, the Potency in experiment [12] is 28 µM (active); in experiment [14], 25.9 µM (active).
Consider `CCN(Cc1ccccc1)c1ccccc1`, for which the Potency result in experiment [16], in experiment [15], in [6], in experiment [8] and in experiment [9] was “inactive” throughout. Further, the result in experiment [3], in [4], in [5], in experiment [10], in [7] and in experiment [11] was inactive. The Potency in experiment [14] is 1.76 µM (active).
For `C[N+]1(CC2COC(c3ccccc3)(c3ccccc3)O2)CCCCC1` (stereo unspecified), the activity change, negative = inhibition in [16] is 3.69% [at 18.9 µM]. Besides, the activity change, negative = cytotoxicity in experiment [2] was -1.98% [at 19 µM]; in experiment [4], -19% [at 15.8 µM]; in experiment [6], -0.185% [at 19 µM]; in experiment [8], 2.24% [at 19 µM]; in experiment [9], 9.88% [at 19 µM]. Moreover, in [3], the viability change, negative = cytotoxic is 7.39% [at 15.8 µM]. Also, the activation is 1.32% [at 15.8 µM] in experiment [5], 10.8% [at 11.8 µM] in [15] and 5.26% [at 19 µM] in experiment [12]. Also, the activity, negative = inhibition in experiment [10] was 1.31% [at 10.5 µM]. In experiment [7], the caspase activation was -0.482% [at 19 µM]. Also, in experiment [11], the caspase-3/7 activation was -0.436% [at 19 µM]. Further, the Potency result in experiment [14] was “inactive”.
In the case of `CCCCOCCOC(=O)COc1cc(Cl)c(Cl)cc1Cl`, the Potency result in [1], in experiment [2], in [15], in [8], in experiment [9] and in [12] was “inactive” each time. Moreover, the result in [3], in experiment [4], in [5], in [10], in [7] and in experiment [11] was inactive. The Potency in experiment [14] was 35.6 µM (active).
Take `c1coc(CNc2ncnc3nc[nH]c23)c1`: the Potency entry in [16], in experiment [1], in [15], in experiment [8] and in experiment [9] was “inactive” throughout. Moreover, the result in experiment [3], in experiment [4], in experiment [5], in experiment [10], in experiment [7] and in [11] was inactive.
On to `Cc1cc(C)c(N=Nc2c(O)c(S(=O)(=O)O)cc3cc(S(=O)(=O)O)ccc23)cc1C`, for which the activity change, negative = cytotoxicity is 1.98% [at 8.39 µM] in [1]; 0% [at 8.39 µM] in experiment [2]; -4.86% [at 6.97 µM] in experiment [4]; -25% [at 8.39 µM] in experiment [6]; -8.22% [at 8.39 µM] in experiment [8]; -13.8% [at 8.39 µM] in experiment [9]. Further, the viability change, negative = cytotoxic in experiment [3] was -0.1% [at 6.97 µM]. For the same compound, the activation in experiment [5] is 0.0984% [at 6.97 µM]; in experiment [12], -9.92% [at 8.39 µM]. Also, in [7], the caspase activation is -0.299% [at 8.39 µM]. Further, the caspase-3/7 activation in experiment [11] is -0.604% [at 8.39 µM]. For the same compound, the activity change, negative = inhibition in [13] is -11.1% [at 10.5 µM]; in experiment [14], 9.38% [at 10.5 µM].
For the compound `O=C1CCCCCCCCCCCCCCO1`, the Potency result in experiment [1], in [15], in [6], in [8], in experiment [9] and in experiment [12] was “inactive” each time. For the same compound, the Potency result in experiment [14] is “inactive”. Besides, the compound was classed as inactive in experiment [3], in experiment [4], in experiment [5], in experiment [10] and in experiment [11].

The values above are taken from PubChem BioAssay (Tox21).
